“And” between values parts separate entries of the source, which are not always exact repeats. Equal entries are not always repeated. Records with an inconclusive call do not appear. A call without a number means that no potency is given here. More than one record can exist for a structure, and the calls need not agree. The source made the active and inactive calls. The call rests on the fitted dose curve; in most records, active means well fitted curve in the direction sought with a large enough effect; inconclusive means small, poorly fitted or top-dose-only effect, or another doubt; inactive means no such curve, though single readings can be large; an effect the other way counts as inactive or inconclusive.
How the values were obtained:
[1] = target: Glutathione peroxidase 1 (Homo sapiens) (UniProt P07203); assay: Primary qHTS Assay for Inhibitors of Recombinant Selenoprotein Glutathione Peroxidase 1 (GPX1) (AID 1845191); further: nearly all actives have a fitted effect of over 65% in size
How it was run: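 GR-coupled assay: compounds preincubated 30 min at room temperature with GPX1, then reaction started with CHP; final 10 nM GPX1, 1 mM GSH, 0.5 mM CHP, 0.5 mM NADPH, 100 nM GR, 0.01% BSA, pH 7.5 Tris buffer. NADPH fluorescence (340/450 nm) read at 0 and 15 min.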

[2] = target: Phospholipid hydroperoxide glutathione peroxidase GPX4 (Homo sapiens) (UniProt P36969); assay: Primary qHTS Assay for Inhibitors of Recombinant Selenoprotein Glutathione Peroxidase 4 (GPX4) (AID 1845192); further: nearly all actives have a fitted effect of over 65% in size
How it was run: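 GR-coupled assay: recombinant GPX4 preincubated 30 min with compound at room temperature; final 200 nM GPX4, 1 mM GSH, 0.5 mM cumene hydroperoxide, 0.5 mM NADPH, 100 nM GR, 0.01% BSA, pH 7.5 Tris. NADPH fluorescence (340/450 nm) read at 0 and 15 min.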

[3] = Quantitative High-Throughput drug screen in 47 multiple myeloma cell lines against the NCATS MIPE library collection: FR4_PLB cell viability assay (AID 1918924; further: nearly all actives have a fitted effect of over 35% in size)
How it was run: (§1)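 Inhibition of cell viability is measured here. Each line was plated at 500 cells per well, treated with MIPE 4.0 drugs, kept 48 hours at 37C, then assayed for ATP content by CellTiter-Glo luminescence.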

[4] = Quantitative High-Throughput drug screen in 47 multiple myeloma cell lines against the NCATS MIPE library collection: Delta47_JCRB cell viability assay (AID 1918925; further: nearly all actives have a fitted effect of over 45% in size)
How it was run: (§2)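 CellTiter-Glo luminescence (ATP) after 48 h compound exposure, 37C/5% CO2; 500 cells/well; MIPE 4.0 approved/investigational drugs pinned in; DMSO = 100%, media only = 0% viability.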

[5] = Quantitative High-Throughput drug screen in 47 multiple myeloma cell lines against the NCATS MIPE library collection: EJM_DSMZ cell viability assay (AID 1918926; further: nearly all actives have a fitted effect of over 30% in size)
How it was run: as §2

[6] = Quantitative High-Throughput drug screen in 47 multiple myeloma cell lines against the NCATS MIPE library collection: AMO1_DSMZ cell viability assay (AID 1918927; further: nearly all actives have a fitted effect of over 30% in size)
How it was run: as §2

[7] = Quantitative High-Throughput drug screen in 47 multiple myeloma cell lines against the NCATS MIPE library collection: ARP1_JJKsccF8 cell viability assay (AID 1918928; further: nearly all actives have a fitted effect of over 40% in size)
How it was run: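 ATP readout (CellTiter-Glo), 48 h drug incubation, 37 °C/5% CO2, 500 cells per well; normalisation to DMSO (100%) and media-only (0%) controls.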

[8] = Quantitative High-Throughput drug screen in 47 multiple myeloma cell lines against the NCATS MIPE library collection: Karpas620_DSMZ cell viability assay (AID 1918959); further: nearly all actives have a fitted effect of over 30% in size
How it was run: as §1

[9] = Quantitative High-Throughput drug screen in 47 multiple myeloma cell lines against the NCATS MIPE library collection: ARD_JJKsccE7 cell viability assay (AID 1918929)
How it was run: as §2
Potency means the concentration at half of the fitted maximal effect.

Chain of Phospholipid hydroperoxide glutathione peroxidase GPX4 (Homo sapiens) (P36969 whole entry, looked up): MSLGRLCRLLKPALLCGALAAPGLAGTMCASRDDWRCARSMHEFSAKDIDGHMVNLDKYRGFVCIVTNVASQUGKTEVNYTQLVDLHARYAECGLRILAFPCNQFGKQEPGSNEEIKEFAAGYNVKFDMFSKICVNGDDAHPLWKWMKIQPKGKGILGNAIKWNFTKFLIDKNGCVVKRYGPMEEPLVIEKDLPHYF
Chain of Glutathione peroxidase 1 (Homo sapiens) (P07203 whole entry, looked up): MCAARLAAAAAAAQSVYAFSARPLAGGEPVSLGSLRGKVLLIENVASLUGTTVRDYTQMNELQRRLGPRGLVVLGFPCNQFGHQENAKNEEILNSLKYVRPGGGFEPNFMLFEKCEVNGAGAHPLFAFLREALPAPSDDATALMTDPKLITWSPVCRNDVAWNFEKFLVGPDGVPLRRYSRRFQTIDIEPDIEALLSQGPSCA

Row | Structure (SMILES) | Potency [1] | Potency [2] | Potency [3] | Potency [4] | Potency [5] | Potency [6] | Potency [7] | Potency [8] | Potency [9]
1 | Cc1cccc(Nc2ccncc2S(=O)(=O)NC(=O)NC(C)C)c1 | inactive | inactive | inactive | inactive | inactive | inactive | inactive | inactive | 
2 | COC(=O)Nc1nc2ccc(C(=O)c3ccccc3)cc2[nH]1 | inactive | inactive | 0.296 µM (active) | 1.66 µM (active) | 4.69 µM (active) |  | 0.743 µM (active) |  | 
3 | Oc1c(Cl)cc(Cl)c2cccnc12 | inactive | inactive | 18.7 µM (active) | 23.5 µM (active) | 6.62 µM (active) | 10.5 µM (active) | 26.4 µM (active) | 3.72 µM (active) | 18.7 µM (active)
4 | CC(N)C12CC3CC(CC(C3)C1)C2 (centres undefined) | 6.4 µM (active) and inactive | inactive | inactive | inactive | inactive |  |  | inactive | inactive
5 | CO[C@@]12[C@H](COC(N)=O)C3=C(C(=O)C(C)=C(N)C3=O)N1C[C@@H]1N[C@@H]12 | inactive | inactive | 26.4 µM (active) | 23.5 µM (active) |  | inactive | 26.4 µM (active) | inactive | inactive
6 | CC(C)OC(=O)C(C(=O)OC(C)C)=C1SC=CS1 | inactive | inactive | inactive | inactive | inactive | inactive | inactive | inactive | 
7 | CN(C)CCc1c[nH]c2ccc(CS(=O)(=O)N3CCCC3)cc12 | inactive | inactive | inactive | inactive | inactive | inactive | inactive | inactive | 
8 | CC(=O)Oc1ccccc1C(=O)Nc1ncc([N+](=O)[O-])s1 | inactive | inactive | 19.1 µM (active) | 30.3 µM (active) | 13.6 µM (active) | 13.6 µM (active) | 34 µM (active) | 12.1 µM (active) | 21.5 µM (active)
9 | CC(C)(Sc1cc(C(C)(C)C)c(O)c(C(C)(C)C)c1)Sc1cc(C(C)(C)C)c(O)c(C(C)(C)C)c1 | inactive | inactive | inactive | 5.26 µM (active) |  | inactive | inactive | inactive | 
10 | CCN[C@H]1C[C@H](C)S(=O)(=O)c2sc(S(N)(=O)=O)cc21 | inactive | inactive | inactive | inactive |  | inactive | inactive | inactive | inactive
11 | N=C(N)c1ccc(OCCCCCOc2ccc(C(=N)N)cc2)cc1 | inactive | inactive |  | 5.26 µM (active) | 14.8 µM (active) |  | 16.6 µM (active) |  | inactive
12 | CCc1c2c(nc3ccc(OC(=O)N4CCC(N5CCCCC5)CC4)cc13)-c1cc3c(c(=O)n1C2)COC(=O)[C@]3(O)CC | 20.2 µM (active) and 2.05 µM (active) | 12.6 µM (active) |  | 1.32 µM (active) | 4.69 µM (active) | 1.32 µM (active) | 0.743 µM (active) |  | 0.0105 µM (active)
13 | NC(N)=NC(N)=NCCc1ccccc1 | inactive | inactive |  | 9.35 µM (active) | 4.69 µM (active) |  | 14.8 µM (active) |  | 
14 | CC(C)Cn1cnc2c(N)nc3ccccc3c21 | inactive | inactive | inactive |  | 5.26 µM (active) | 4.18 µM (active) |  | inactive | 5.9 µM (active)
15 | COc1c(N2CCNC(C)C2)c(F)cc2c(=O)c(C(=O)O)cn(C3CC3)c12 (centres undefined) | inactive | inactive | inactive |  | inactive | inactive | inactive | inactive | inactive
16 | NC(=O)c1cccnc1 | inactive | inactive | inactive |  | inactive | inactive | inactive | inactive | inactive
17 | CO[C@@H]1[C@@H](OC(N)=O)[C@@H](O)[C@H](Oc2ccc3c(O)c(NC(=O)c4ccc(O)c(CC=C(C)C)c4)c(=O)oc3c2C)OC1(C)C | inactive | inactive |  | 5.26 µM (active) | 5.26 µM (active) |  | 0.935 µM (active) |  | 
18 | CNC1CCCN(c2c(F)cc3c(=O)c(C(=O)O)cn(C4CC4)c3c2OC)C1 (centres undefined) | inactive | inactive | inactive |  |  |  | inactive |  | inactive
19 | COc1ncnc(NS(=O)(=O)c2ccc(N)cc2)c1OC | inactive | inactive |  | inactive | inactive | inactive |  | inactive | inactive
20 | CC(=O)CC(c1ccccc1)c1c(O)c2ccccc2oc1=O (centres undefined) | inactive | inactive | inactive |  | inactive |  | inactive | inactive | inactive
21 | NCCCC(O)(P(=O)(O)O)P(=O)(O)O | inactive | inactive |  | inactive | inactive | inactive |  | inactive | inactive
22 | C[C@@H](CN1CC(=O)NC(=O)C1)N1CC(=O)NC(=O)C1 | inactive | inactive | inactive |  | inactive |  |  |  | 
23 | CNS(=O)(=O)Cc1ccc2[nH]cc(CCN(C)C)c2c1 | inactive | inactive | inactive |  | inactive | inactive |  |  | 
24 | Nc1[nH]c(=O)ncc1F | inactive | inactive |  | inactive | inactive | 4.69 µM (active) | inactive | inactive | inactive
25 | COc1cc(NCc2ccc3nc(N)nc(N)c3c2C)cc(OC)c1OC | inactive | inactive |  | 18.7 µM (active) | 8.33 µM (active) | 0.935 µM (active) | 2.96 µM (active) | 6.62 µM (active) | 1.05 µM (active)
26 | CN1CCN(c2c(F)cc3c(=O)c(C(=O)O)cn4c3c2OCN4C)CC1 | inactive | inactive |  | inactive | inactive | inactive | inactive | inactive | inactive
27 | CN(C)c1ccc(C(=C2C=CC(=[N+](C)C)C=C2)c2ccc(N(C)C)cc2)cc1 | inactive | inactive |  | 0.0105 µM (active) | 0.148 µM (active) |  | 0.166 µM (active) |  | 0.526 µM (active)

— PubChem BioAssay (NCATS)
